These sequences were tested on VDR:RXRa (NR concentration 270 nM, RXRa partner concentration 90 nM) (assay: PBM binding z-score (relative to random genomic background probes); higher = stronger binding; sequences stand for … in GC…GCGATTGACAGCGTAGAATGAAGG).
Experimental: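 Protein-binding microarray (Agilent 4x180K custom design, double-stranded 60-nt probes: 5' GC cap, 34-nt variable region, 24-nt constant primer region; full probe sequence given). Purified or IVT nuclear receptor:RXRα heterodimers (3:1 NR:RXRα, mostly 270:90 nM) or homodimers were incubated for 1 h in PBS with 2% milk and no ligand, then detected with Alexa488 antibodies. Fluorescence from o1-orientation probes (~5 replicates averaged) was converted to z-scores against 500 random hg19 background probes. Variable regions are seed direct-repeat (DR0–DR5) sites, all their single-nucleotide variants and half-site ablations.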

Sequence	PBM binding z-score
TCATATAGGTAAATGGTAGGTGAAAGTCCGATCT	1.16
GCAGACAGGTTAAACGCAGGTAACTCAGGGTGGC	0.135
CAAACTAGTTCACCGGAAGGTCAAAGTCCGCATG	5.4
TATAGTTGGTCAAAGGTCACACACTCGAAATGCG	5.53
GCTTGTAGATCATGGTTAAGAAAGACTAAGCTAA	-0.404
CAGACTAGGTCACAGAGGTCAAAGTCCGTGCGTA	7.98
TTACCAAGGGGAGCTGAGGTCGTTGATCCAACTC	2.08
GCTGCTAGGCCAGGTTGGTCAGCTAACGGGTACG	-1.03
CCTACTGGGCTAAAAAGGTCATTGATGCCGATAA	4.33
AATACAGGGTCACTAGGCGAGAGTAGGTACGAAT	4.12
GCGATTGGGGCAAAGCAGGTTACCATAAGGTTGG	0.27
TAGCCTAGGTCATGCGGGCCAGTATCGTGTCGGC	2.81
TCATTTAGGTAAATGCTAGGTGAAAGTCCGATCT	0.573
CCTAGCAGGCCAATCTGGGTCACCCAAGGCTTGA	0.707
TCATATAGGTAATAGAGGTGAAAGTCGGCATCTA	2.08
TAGCCTAGGTCATTCAGGGGACAGTATAGAAAGC	3.56
AGTCAAAGTTCACTAGGGAACGTAAGATTCAGCT	3.85
TTACCAAGGTGAGCTGAGATCGTTGATCCAACTC	-0.473
CGTCCAAGGTCAAGGTCCGTGAAAGAGACTCGAA	4.04
TCGAGTTGGTTAGTCGGGGCATTCAGCCAACATA	0.43

Sequence	PBM binding z-score
TCTTGTAGATCAAGCAGGTTAATAAAGCCTGAGT	0.675
TCTTGTAGATAAGCAGGTTAAGAAAGCTGGCCAA	0.177
TAGCCTAGGTCACTGGGCCAGTATAGTACGCATC	1.45
CCTGCTAGGTCAACGGTCAGCTAAAGCAGCTCGC	1.58
CCTAGTGGGCCATCAGGTCATTGATATCAACGTT	1.61
CCTACTGGGCTAAAGGTCATTGATTCCAATGCTC	4.38
GCTTGTAGATTAAGGTTAAGAAAGACTAAGCTAA	0.125
ATCTCTAGGTAACAAGTTAAGTGAAAGAGAGGAC	0.232
TCATATAGGTAAATGCTAGGTGAAAGTGCGATCT	0.984
ATCGAAAGGTCGACGACGTGAGTATACACCGTTT	2.25
GCGACTGGGGCATCAGCAGGTTACCAAAACTTAA	-0.298
AGAATGAGGTTACCAAAGATCAGAGAAACGCTTG	1.36
GGAACGAGGGCATTCGAGTTGGTAGCATGGCGAT	2.35
GCATATAGGTAATACAAGGTGAGAGTCCGATTGT	0.351
CCTACTGGGCCACGAAAAGTCATTGATTCAGTGA	-0.413
TCATATAGGTAATACCGGTGAAAGTCGGCATCTA	0.463
AATACAGGGTCACTACGCCAGAGTAGGTACGAAT	4.39
GCTGCTAGGTCAGTTTGGTCAGCTAACGGGTACG	0.529
ACAGACAGTTGAGTGAAGGTAACTCAGCTGGACG	-0.356
CCTACTGGGCCAACAGGTCATTGATATCAACGTT	1.93

Reference: the supplement of paper PMC6555819
